An excerpt weighted towards active compounds, which were near 6.8% of everything screened.
C diff growth: C. difficile growth inhibitors, primary screen, HTS. Clostridium difficile clinical isolate growth, OD600, 24 h; active compounds read low. growth activity, negative = inhibition, % at 16 µg/mL (by protocol). 86,000 tested, 0.25% active. AID 1259249, 2017;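 active = mean growth activity at or below -80% and every replicate also at or below -80%; inconclusive = mean at or below -80% but some replicate above -80%; inactive = mean growth activity above -80%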;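 note: 0% = DMSO wells and -100% = levofloxacin 16 µg/mL wells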
T cruzi growth-1: T. cruzi intracellular proliferation inhibitors, primary screen, cell-based, beta-gal Tulahuen parasites, NIH3T3 host, luminescence | 77,000 tested, 5.9% active | T. cruzi beta-gal in NIH3T3, GalScreen luminescence, 90 h | inhibition, % at 8.34 µM;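 active = mean inhibition above about 93%, with at least 55% of replicates each passing it, limit read from the data, passing the limit was not always enough; inconclusive = only one of those two conditions holds; inactive = neither condition holds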
Pf Dd2 inh: P. falciparum Dd2 growth inhibitors, primary screen, SYBR Green fluorescence, single dose replicates; activity change, % at 10 µM; 94,000 tested, 2.3% active; 72 h; active compounds read low; AID 1159554, 2015; in the data active = activity change below about -80%; inconclusive = no clear call, values can overlap the other calls
T cruzi growth-2: T. cruzi intracellular proliferation inhibitors, confirmation, cell-based, NIH3T3 host, beta-gal parasite, luminescence, cherry-pick | inhibition, % at 8.35 µM | 5,600 tested, 72% active | shares compounds with T cruzi growth-1 | AID 651739, 2012 | T. cruzi beta-gal in NIH3T3, GalScreen luminescence, 90 h;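 active = mean replicate inhibition above about 95% and at least 55% of replicates individually reaching it, limit read from the data; inconclusive = only one of the two criteria is met; inactive = neither criterion is met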
T cruzi growth-3: inhibitors of intracellular T. cruzi replication, confirmation, NIH3T3 host cells, beta-gal parasites, cherry-pick, set 2; shares compounds with T cruzi growth-1; T. cruzi beta-gal in NIH3T3, GalScreen luminescence, 90 h; inhibition, % at 2.09 µM; 5,600 tested, 21% active;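 active = mean inhibition above about 95%, with at least 55% of replicates also reaching it, limit read from the data; inconclusive = meets just one of the two conditions; inactive = meets neither condition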;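 note: plate controls were neutral control median for no effect and positive control median for full effect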
3T3 cytotox: cytotoxicity in mouse NIH/3T3 fibroblasts, confirmation, cytotoxicity control for T. cruzi proliferation inhibitor project, cell-based, cherry-pick, single point; shares compounds with T cruzi growth-1; NIH/3T3 viability, CellTiter-Glo ATP luminescence, 90 h; cytotoxicity (signal decrease), % at 8.35 µM; 5,600 tested, 14% active; AID 651742, 2012;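 active = mean signal decrease across replicates above about 35% based on untreated-well scatter, with enough replicates individually passing, limit read from the data; inconclusive = no rule stated though some were filed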;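 note: 0% = median of neutral control wells and 100% = median of positive control wells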
3T3 cytotox 2: NIH/3T3 fibroblast cytotoxicity, confirmation, cytotoxicity control, cell-based, cherry-pick, single point, set 2 | 5,600 tested, 56% active | NIH/3T3 viability, CellTiter-Glo ATP luminescence, 90 h | inhibition, % at 24.9 µM | shares compounds with T cruzi growth-1;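 active = mean loss of cell viability signal at or above a set limit, and enough replicates individually reaching it; inconclusive = meets only the mean limit or only the replicate share; inactive = meets neither condition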;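 note: 0% = median of neutral control wells and 100% = median of positive control wells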
Active calls of the source: *; ? = inconclusive; / = no result shown; ! = repeats disagree.

SMILES | C diff growth | T cruzi growth-1 | Pf Dd2 inh | T cruzi growth-2 | T cruzi growth-3 | 3T3 cytotox | 3T3 cytotox 2
O=C(Nc1ccccc1)N[C@H]1CC[C@H](CCn2cc(-c3ccccc3F)nn2)O[C@H]1CO | 1 | / | 22 | / | / | / | /
Cc1ccc(-c2ccc3c(c2)O[C@@H](CN(C)S(C)(=O)=O)[C@H](C)CN([C@H](C)CO)S3(=O)=O)cc1 | -4 | 102* | -44 | 4 | -31 | 20 | 72*
O=C(C[C@@H]1CC[C@@H]2[C@H](COC[C@@H](O)CN2C(=O)Nc2ccc(C(F)(F)F)cc2)O1)NCC1CCCCC1 | 58 | / | -16 | / | / | / | /
CNC(=O)C[C@H]1CC[C@H]2[C@@H](COc3ccc(NC(=O)c4cccc(F)c4)cc3C(=O)N2C)O1 | 4 | -7 | 4 | / | / | / | /
C[C@@H]1CCCCO[C@@H](CN(C)Cc2ccc(Cl)c(Cl)c2)[C@H](C)CN([C@@H](C)CO)C(=O)c2cc(N(C)C)ccc2O1 | 15 | / | -34 | / | / | / | /
O=C(C[C@H]1CC[C@@H]2[C@H](COC[C@H](O)CN2C(=O)Nc2ccc(Cl)cc2)O1)NCCc1ccncc1 | 74 | 109* | 10 | 91 | 83 | 10 | 25
Cc1ccc(S(=O)(=O)N[C@@H]2CC[C@H](CCNC(=O)C3CC3)O[C@H]2CO)cc1 | 0 | / | / | / | / | / | /
COc1ccccc1C#Cc1ccc2c(c1)[C@@H]1[C@@H](CCN1C(=O)c1ccccc1)[C@@H](CO)N2 | 74 | 104* | -28 | 106* | 90 | 16 | 21
C[C@@H]1CN([C@@H](C)CO)C(=O)c2c(c3ccccc3n2C)-c2ccccc2CO[C@H]1CN(C)Cc1ccc(-c2ccccc2)cc1 | 53 | / | -37 | / | / | / | /
CS(=O)(=O)N1[C@H](C#N)[C@H](c2ccc(C#CC3CCCCC3)cc2)[C@@H]1CO | -16 | ? | -42 | 101* | 107* | 2 | 42*
O=C(C[C@H]1C[C@@H]2c3cc(NC(=O)Nc4ccc(C(F)(F)F)cc4)ccc3O[C@@H]2[C@H](CO)O1)NCc1ccc(Cl)cc1 | / | ? | 2 | 108* | 49 | 22 | -4
O=C(Nc1ccccc1)N1CCCCN2[C@H](C1)[C@@H](c1ccc(C#CC3CC3)cc1)[C@@H]2CO | 16 | 105* | 1 | 96* | 80 | 43* | 104*
C[C@@H]1CN([C@H](C)CO)C(=O)c2cccc(NC(=O)Nc3ccc4c(c3)OCO4)c2O[C@H]1CN(C)Cc1ccc(Cl)c(Cl)c1 | / | ? | -43 | 101* | 80 | 21 | 25*
Cc1ccc(S(=O)(=O)N(C)C[C@@H]2OCCCC[C@@H](C)Oc3ccc(NS(=O)(=O)c4ccc(Cl)cc4)cc3C(=O)N([C@@H](C)CO)C[C@H]2C)cc1 | 5 | 82 | 4 | / | / | / | /
O=C(C[C@H]1C[C@H]2c3cc(NC(=O)C4CCC4)ccc3O[C@H]2[C@H](CO)O1)NCC(F)(F)F | -2 | -7 | 18 | / | / | / | /
C[C@H]1CN([C@@H](C)CO)C(=O)Cc2cc(NS(=O)(=O)c3cccs3)ccc2O[C@H]1CN(C)Cc1ccc(Cl)c(Cl)c1 | 4 | 13 | -5 | / | / | / | /
CCCN(C)C[C@@H]1Oc2cc(C#CC3CCCC3)ccc2S(=O)(=O)N([C@@H](C)CO)C[C@@H]1C | 4 | 99* | -79 | 113* | 91 | 23 | 104*
O=C(C1CCCC1)N1CCCCN2[C@H](CO)[C@H](c3ccc(C4=CCCC4)cc3)[C@@H]2C1 | 4 | 85 | 38 | / | / | / | /
N#C[C@@H]1[C@H](c2ccc(C3=CCCCC3)cc2)[C@H](CO)N1C(=O)NC1CCCCC1 | -6 | 107* | 17 | 104* | 70 | 30 | 44*
COc1ccc(-c2ccc([C@H]3[C@@H](C#N)N(C(=O)NC4CCCCC4)[C@H]3CO)cc2)cc1 | 8 | 102* | -49 | 97* | 35 | 34 | 35*
COc1ccc2c3c(n(C)c2c1)[C@H](CO)N(S(=O)(=O)c1ccc(C)cc1)CC31CN(S(=O)(=O)c2ccc(C)cc2)C1 | 1 | / | -62 | / | / | / | /
CNC[C@H]1Oc2c(N)cccc2C(=O)N([C@@H](C)CO)C[C@@H]1C | 3 | -27 | 26 | / | / | / | /
COc1ccc(NC(=O)N(C)C[C@@H]2Oc3ccc(NC(=O)Nc4ccc5c(c4)OCO5)cc3C(=O)N([C@@H](C)CO)C[C@H]2C)cc1 | / | 3 | 0 | / | / | / | /
C[C@@H]1CN([C@@H](C)CO)C(=O)c2ccccc2-c2ccccc2CO[C@@H]1CN(C)C(=O)Nc1cccc(F)c1 | / | 49 | -17 | / | / | / | /
COc1ccccc1NC(=O)N[C@H]1CC[C@@H](CCn2cc(-c3ccccc3OC)nn2)O[C@@H]1CO | -5 | 137* | -22 | 47 | 40 | -2 | 23
SMILES | C diff growth | T cruzi growth-1 | Pf Dd2 inh | T cruzi growth-2 | T cruzi growth-3 | 3T3 cytotox | 3T3 cytotox 2
C[C@H](CO)N1C[C@H](C)[C@@H](CN(C)C(=O)Cc2ccccc2)OCc2ccccc2-c2ccccc2C1=O | 7 | 4 | 21 | / | / | / | /
COC(=O)C[C@H]1CC[C@@H](NS(=O)(=O)c2ccccc2F)[C@@H](CO)O1 | / | -7 | 20 | / | / | / | /
CCN1[C@H](C(=O)NC2CCC2)[C@@H](CO)[C@@H]2Cn3c(ccc(-c4ccc(F)cc4)c3=O)[C@@H]21 | -3 | / | 21 | / | / | / | /
CS(=O)(=O)N(CC1CCC1)C[C@H]1N[C@@H](CO)[C@H]1c1ccccc1 | 3 | 3 | -4 | / | / | / | /
C[C@@H]1CCCCO[C@H](CN(C)Cc2ccc3c(c2)OCO3)[C@H](C)CN([C@@H](C)CO)C(=O)c2cc(NC(=O)c3ccncc3)ccc2O1 | -1 | 112* | 6 | 15 | 5 | -4 | -38
C[C@@H]1CN([C@H](C)CO)S(=O)(=O)c2ccc(C#CCC3CCCC3)cc2O[C@H]1CN(C)C | 21 | 41 | -22 | / | / | / | /
CCC(=O)N1CC2(C1)CN(C(=O)CC)[C@H](CO)c1[nH]c3cc(OC)ccc3c12 | -2 | / | 28 | / | / | / | /
COCC(=O)Nc1ccc2c(c1)C(=O)N(C)C[C@H](OC)[C@H](C)CN(C(=O)c1cnccn1)[C@H](C)CO2 | -3 | 6 | 10 | / | / | / | /
CC(=O)N1CCCCN2[C@H](CO)[C@H](c3ccc(-c4cccc(C)c4)cc3)[C@@H]2C1 | -11 | 78 | -24 | / | / | / | /
